Experimental findings from PubChem BioAssay AID2284419 (EPA ToxCast) are described below.

Records with an inconclusive call do not appear. Active and inactive are the calls of the source. The calls were made as follows: active = hit-call score of the fitted dose curve at least 0.9, where 1 is the maximum; inconclusive = response in the unintended direction; inactive = score below 0.9.

In this assay the test system is SRY-box transcription factor 2 (SOX2) Protein Expression, Deisenroth Lab, SOX2 (gene 6657). Put plainly: CCTE_Deisenroth_DEVTOX-GLR_Meso_SOX2: CCTE's DevTox GLR-Meso Assay Evaluation of SRY-box transcription factor 2 (SOX2) Protein Expression, Deisenroth Lab. The method, then:
CCTE_Deisenroth_DEVTOX-GLR_Meso assay is a cell-based, multiplex-readout assay that uses RUES2-GLR, a human pluripotent cell line, with measurements taken at 48 hours after chemical dosing in a 384-well microplateCCTE_Deisenroth_DEVTOX-GLR_Meso_SOX2 is 1 of 4 assay components calculated from the CCTE_Deisenroth_DEVTOX-GLR_Meso assay and it measures an the percentage of cells in an ectoderm state. Using a type of inducible fluorescent protein reporter, gain-of-signal activity can be used to understand changes in gene expression with fluorescent microscopy. The percentage of SOX2+ cells are determined by calculating the number of SOX2+ cells divided by the cell count. To generalize the intended target to other relatable targets, this assay component is annotated to the transcription factor intended target family, where the subfamily is SRY-related HMG-box.Data from the assay component CCTE_Deisenroth_DEVTOX-GLR_Meso_SOX2 was analyzed as 1 assay endpoint. The endpoint is the percent SOX2+ cell population minus the 0.2% DMSO control in the CCTE_Deisenroth_DEVTOX-GLR_Meso assay. Furthermore, this assay endpoint can be referred to as a secondary readout, because this assay has produced multiple assay endpoints where this one serves as a measure of ectoderm differentiation.
All assay protocols are aligned to the DevTox GLR-Endo assay workflow. Cells are seeded into 384-well microplates for 24 hours prior to initiating differentiation in defined media for a total duration of 48 hours. A total of two chemical exposures are administered in 24-hour intervals during the 48-hour differentiation period. At the assay termination point, cells are fixed and stained with a fluorescent dye demarcating the nucleus. High-content imaging is used to acquire brightfield and fluorescent channel images across 5 fields per well. Cell identification and mean biomarker fluorescence intensities are calculated with image analysis software to determine the total cell counts for viability assessment and the biomarker expression frequency for each lineage-dependent assay. A typical experimental design tests a 10-point concentration series (1 nM - 200 uM) for 28 compounds in single technical replicate. Assay plate controls include non-differentiated pluripotent cells (baseline control), lineage-specific differentiated cells (differentiation control), and DMSO solvent exposed differentiated cells (solvent control). Experiments typically comprise a minimum of four experimental replicates (n=4).
As usually defined, the AC50 is the concentration giving half of the maximal activity seen. For `CC(C)(c1ccc(O)cc1)c1ccc(O)cc1`, the AC50 was 56.6 µM (active). On to `CC1=C(/C=C/C(C)=C/C=C/C(C)=C\C(=O)O)C(C)(C)CCC1`, for which the AC50 was 18.8 µM (active). In the case of `O=C1NS(=O)(=O)c2ccccc21`, the compound was called inactive.

In the case of `CC/C(=C(/CC)c1ccc(O)cc1)c1ccc(O)cc1`, the AC50 was 3.63 µM (active). `O=c1[nH]cc(F)c(=O)[nH]1`: the AC50 is 19.9 µM (active). For `Nc1cccc2c1C(=O)N(C1CCC(=O)NC1=O)C2=O` (stereo not given), the compound was classed as inactive. As to `O=C1NC(=O)C(c2ccccc2)(c2ccccc2)N1`, the AC50 is 180 µM (active). For `O=C1CCC(N2C(=O)c3ccccc3C2=O)C(=O)N1` (stereo not given), the compound was called inactive. With `Nc1nc2ncc(CNc3ccc(C(=O)N[C@@H](CCC(=O)O)C(=O)O)cc3)nc2c(=O)[nH]1`, the outcome was inactive.

With `CC(=O)Nc1ccc(O)cc1`, the result was inactive.

`CC1(C)S[C@@H]2[C@H](NC(=O)Cc3ccccc3)C(=O)N2[C@H]1C(=O)O`: the outcome was inactive. For `CC1=C(/C=C/C(C)=C/C=C/C(C)=C/C(=O)O)C(C)(C)CCC1`, the AC50 is 7.53 µM (active). For the compound `CN(Cc1cnc2nc(N)nc(N)c2n1)c1ccc(C(=O)N[C@@H](CCC(=O)O)C(=O)O)cc1`, the AC50 is 0.0688 µM (active). With `CS(=O)(=O)OCCCCOS(C)(=O)=O`, the AC50 is 124 µM (active). As to `CCN(CC)CCNC(=O)c1c(C)[nH]c(/C=C2\C(=O)Nc3ccc(F)cc32)c1C`, the half-maximal activity concentration (AC50) is 0.194 µM (active).
